Measurements reported in PubChem BioAssay (Tox21).
Inconclusive results are not listed. Active and inactive are the calls of the source. Unless noted, calls follow the shape of the dose curve; as a rule, active = well fitted curve in the direction sought with a large enough effect in the repeat runs; inconclusive = weak or mixed curves; inactive = no such curve, though single readings can be large; an effect the other way counts as inactive or inconclusive.

How the values were obtained:
[1] = qHTS assay to identify small molecule that activate the aryl hydrocarbon receptor (AhR) signaling pathway - cell viability counter screen (AID 743086);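 also: HepG2 liver cells carrying the AhR DRE luciferase reporter; series mostly up to about 70 µM; nearly all actives have a fitted effect of over 45% in size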
In short: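 Cytotoxicity counter screen: CellTiter-Fluor signal (30 min, 37 C) in 4000 HepG2 cells/well carrying the DRE-luciferase reporter, following 24 h compound exposure at 37 C.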

[2] = biological target: Peroxisome proliferator-activated receptor gamma (Homo sapiens) (UniProt P37231); assay: qHTS assay to identify small molecule agonists of the peroxisome proliferator-activated receptor gamma (PPARg) signaling pathway (AID 743094; active = well fitted activation curve with a large enough effect in the signal ratio in the repeat runs, not every such curve was filed as active; the % refers to the signal ratio)
Sequence of Peroxisome proliferator-activated receptor gamma (Homo sapiens) (P37231 whole entry, looked up): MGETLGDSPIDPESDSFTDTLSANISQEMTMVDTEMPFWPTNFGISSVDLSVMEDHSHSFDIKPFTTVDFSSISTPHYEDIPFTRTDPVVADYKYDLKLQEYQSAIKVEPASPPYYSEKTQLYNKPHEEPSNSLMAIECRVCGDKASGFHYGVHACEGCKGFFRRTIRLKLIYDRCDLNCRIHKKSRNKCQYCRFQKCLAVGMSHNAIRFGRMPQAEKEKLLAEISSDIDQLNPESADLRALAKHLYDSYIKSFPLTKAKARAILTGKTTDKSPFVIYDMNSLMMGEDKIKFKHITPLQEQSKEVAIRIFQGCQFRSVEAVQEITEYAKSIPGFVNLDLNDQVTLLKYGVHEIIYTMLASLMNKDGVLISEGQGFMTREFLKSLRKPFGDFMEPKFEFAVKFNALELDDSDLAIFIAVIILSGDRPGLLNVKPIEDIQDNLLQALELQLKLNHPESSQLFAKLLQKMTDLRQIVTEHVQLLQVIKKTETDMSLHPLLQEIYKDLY
In short: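 Reporter activation was scored by fluorescence of cleaved LiveBLAzer B/G substrate (1 h, room temperature) in PPARg-bla HEK293H cells previously treated 17 h at 37C with DMSO-dissolved compounds.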

[3] = biological target: Peroxisome proliferator-activated receptor gamma (Homo sapiens) (UniProt P37231); assay: qHTS assay to identify small molecule antagonists of the peroxisome proliferator-activated receptor gamma (PPARg) signaling pathway (AID 743191; calls by dose curve; also: series mostly up to about 63 µM; nearly all actives have a fitted effect of over 30% in size)
In short: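 Beta-lactamase reporter under UAS control in HEK293H PPARg-bla cells; compound treatment 17 h at 37C. Read-out: fluorescence intensity after 1 h room-temperature incubation with LiveBLAzer B/G FRET substrate.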

[4] = qHTS assay to identify small molecule antagonists of the peroxisome proliferator-activated receptor gamma (PPARg) signaling pathway - cell viability counter screen (AID 743194); also: nearly all actives have a fitted effect of over 55% in size
In short: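 Viability was measured as CellTiter-Glo luminescence in GeneBLAzer PPARg UAS-bla HEK293H cells. These cells had been exposed 17 h at 37 C to compounds together with rosiglitazone at 50 nM final, with the beta-lactamase readout taken in the same wells.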

[5] = qHTS assay for small molecule agonists of the antioxidant response element (ARE) signaling pathway (AID 743202; active = well fitted activation curve with a large enough effect in the signal ratio in the repeat runs, not every such curve was filed as active; the % refers to the signal ratio)
In short: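 After 16 hours of compound treatment at 37 C, HepG2 cells with a stably integrated ARE-driven beta-lactamase reporter were loaded 2 hours at room temperature with LiveBLAzer B/G FRET substrate and fluorescence intensity measured.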

[6] = qHTS assay for small molecule agonists of the antioxidant response element (ARE) signaling pathway - cell viability counter screen (AID 743203; calls by dose curve; also: nearly all actives have a fitted effect of over 55% in size)
In short: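 Viability counter screen: stably transfected ARE-bla HepG2 line, 16 hrs compound exposure at 37C/5% CO2, ATP-based CellTiter-Glo luminescence measured in the reporter wells.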

[7] = qHTS assay for small molecule activators of the heat shock response signaling pathway - cell viability counter screen (AID 743209); also: nearly all actives have a fitted effect of over 50% in size
In short: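 Viability of HSE-bla HeLa cells is measured with CellTiter-Glo in the wells already used for the reporter read. Compound exposure lasts 5 h at 37 C, and luminescence is read after 30 min at room temperature.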

[8] = qHTS assay for small molecule activators of the heat shock response signaling pathway (AID 743210; active = well fitted activation curve with a large enough effect in the signal ratio in the repeat runs, with a control signal flat, not every such curve was filed as active; the % refers to the signal ratio; also: series mostly up to about 63 µM)
In short: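 Compound exposure lasted 5 h at 37 C in HeLa cells carrying a heat-shock-element-driven beta-lactamase reporter. Read-out: fluorescence intensity after 2.5 h room-temperature loading with LiveBLAzer B/G FRET substrate.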

[9] = qHTS assay to identify small molecule agonists of the peroxisome proliferator-activated receptor delta (PPARd) signaling pathway - cell viability counter screen (AID 743211); also: nearly all actives have a fitted effect of over 55% in size
In short: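 PPARd-bla HEK293H cells (3000/well) were pre-incubated 5 h at 37 C, then exposed to compound for 17 h at 37 C. After 2 h with LiveBLAzer substrate, CellTiter-Glo was added to the same wells; luminescence read after 30 min at room temperature.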

[10] = qHTS assay to identify small molecule antagonists of the peroxisome proliferator-activated receptor delta (PPARd) signaling pathway - cell viability counter screen (AID 743213); also: nearly all actives have a fitted effect of over 50% in size
In short: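 Viability counter-screen, qHTS format: PPARd-bla HEK293H, L165041 300 nM final, 17 h compound exposure at 37 C, CellTiter-Glo luminescence after 30 min RT.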

[11] = biological target: Bile acid receptor (Homo sapiens) (UniProt Q96RI1); assay: qHTS assay to identify small molecule antagonists of the farnesoid-X-receptor (FXR) signaling pathway (AID 743217; active = well fitted inhibition curve with a large enough effect in the signal ratio in the repeat runs, not every such curve was filed as active; the % refers to the signal ratio)
Sequence of Bile acid receptor (Homo sapiens) (Q96RI1 whole entry, looked up): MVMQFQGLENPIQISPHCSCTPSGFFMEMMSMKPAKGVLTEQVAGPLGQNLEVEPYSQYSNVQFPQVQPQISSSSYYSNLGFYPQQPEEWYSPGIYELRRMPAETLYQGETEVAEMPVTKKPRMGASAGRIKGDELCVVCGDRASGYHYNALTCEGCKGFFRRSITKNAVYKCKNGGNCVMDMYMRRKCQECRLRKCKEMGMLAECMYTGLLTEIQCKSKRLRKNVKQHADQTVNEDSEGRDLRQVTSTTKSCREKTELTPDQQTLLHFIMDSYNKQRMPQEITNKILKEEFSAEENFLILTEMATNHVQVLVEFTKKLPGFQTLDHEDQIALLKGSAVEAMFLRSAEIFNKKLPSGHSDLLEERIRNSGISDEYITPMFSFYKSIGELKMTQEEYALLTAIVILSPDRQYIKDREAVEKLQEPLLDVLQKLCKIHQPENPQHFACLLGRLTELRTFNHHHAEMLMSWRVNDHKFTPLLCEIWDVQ
In short: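 Screen of the Tox21 10K library in quantitative HTS format using FXR-UAS-bla HEK 293T reporter cells. Agonist chenodeoxycholic acid, 50 uM final, added with compounds; 16 h incubation at 37 °C; beta-lactamase FRET fluorescence measured.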

[12] = biological target: Bile acid receptor (Homo sapiens) (UniProt Q96RI1); assay: qHTS assay to identify small molecule agonists of the farnesoid-X-receptor (FXR) signaling pathway (AID 743220; active = well fitted activation curve with a large enough effect in the signal ratio in the repeat runs, not every such curve was filed as active; the % refers to the signal ratio)
In short: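 FXR-UAS-bla HEK 293T cells carrying a UAS-driven beta-lactamase reporter were plated for 5 h at 37C/5% CO2, then exposed to DMSO-dissolved Tox21 10K compounds for 16 h at 37C. A LiveBLAzer B/G FRET substrate was loaded for 2 h at room temperature before fluorescence reading.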

[13] = qHTS assay to identify small molecule antagonists of the farnesoid-X-receptor (FXR) signaling pathway - cell viability counter screen (AID 743221; active = well fitted cell-killing curve with a large enough effect in the repeat runs, not every such curve was filed as active; also: nearly all actives have a fitted effect of over 50% in size)
In short: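 GeneBLAzer FXR-UAS-bla HEK 293T cells, compound plus chenodeoxycholic acid (50 uM final), 16 h at 37 C. CellTiter-Glo added to the same wells after the beta-lactamase read; luminescence read after 30 min at room temperature as viability.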

[14] = biological target: Vitamin D3 receptor (Homo sapiens) (UniProt P11473); assay: qHTS assay to identify small molecule agonists of the vitamin D receptor (VDR) signaling pathway (AID 743222; calls by dose curve)
Sequence of Vitamin D3 receptor (Homo sapiens) (P11473 whole entry, looked up): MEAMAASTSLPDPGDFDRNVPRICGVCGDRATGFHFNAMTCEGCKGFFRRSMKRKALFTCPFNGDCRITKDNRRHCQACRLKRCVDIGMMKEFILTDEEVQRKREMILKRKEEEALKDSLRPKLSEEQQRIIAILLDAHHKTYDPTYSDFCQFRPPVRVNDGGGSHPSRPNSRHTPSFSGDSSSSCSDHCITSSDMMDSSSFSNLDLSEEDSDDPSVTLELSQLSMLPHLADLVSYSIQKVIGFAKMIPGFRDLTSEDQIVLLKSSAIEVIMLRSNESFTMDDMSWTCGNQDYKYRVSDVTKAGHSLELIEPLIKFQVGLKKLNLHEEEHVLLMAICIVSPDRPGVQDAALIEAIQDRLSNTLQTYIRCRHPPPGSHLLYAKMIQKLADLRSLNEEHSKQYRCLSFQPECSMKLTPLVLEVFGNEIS
In short: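 Fluorescence from cleaved LiveBLAzer B/G FRET substrate served as readout. VDR-bla cells had been treated 16 h at 37C with test compounds in DMSO, following a 4 h settling period, and substrate was loaded for 2 h at RT.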

[15] = biological target: Vitamin D3 receptor (Homo sapiens) (UniProt P11473); assay: qHTS assay to identify small molecule antagonists of the vitamin D receptor (VDR) signaling pathway (AID 743223; active = well fitted inhibition curve with a large enough effect in the signal ratio in the repeat runs, not every such curve was filed as active; the % refers to the signal ratio)
In short: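 VDR-bla cells were treated with compound plus 3 nM final 1alpha,25-dihydroxyvitamin D3 for 16 h at 37C. Beta-lactamase reporter read by B/G FRET substrate fluorescence after 2 h at room temperature. qHTS format.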

[16] = qHTS assay to identify aromatase inhibitors - cell viability counter screen (AID 743084);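 also: cells stimulated with testosterone during compound exposure; nearly all actives have a fitted effect of over 55% in size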
[17] = qHTS assay to identify small molecule agonists of the farnesoid-X-receptor (FXR) signaling pathway - cell viability counter screen (AID 743218); also: nearly all actives have a fitted effect of over 45% in size
In short: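 Viability of FXR-bla HEK 293T cells is measured by ATP-based CellTiter-Glo luminescence following 16 h compound treatment at 37 C and a prior 2 h room-temperature beta-lactamase substrate step.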

[18] = biological target: Peroxisome proliferator-activated receptor delta (Homo sapiens) (UniProt Q03181); assay: qHTS assay to identify small molecule antagonists of the peroxisome proliferator-activated receptor delta (PPARd) signaling pathway (AID 743215; active = well fitted inhibition curve with a large enough effect in the signal ratio in the repeat runs, not every such curve was filed as active; the % refers to the signal ratio;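 also: cells stimulated with agonist L165041 at 300 nM final during compound exposure; series mostly up to about 62 µM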)
Sequence of Peroxisome proliferator-activated receptor delta (Homo sapiens) (Q03181 whole entry, looked up): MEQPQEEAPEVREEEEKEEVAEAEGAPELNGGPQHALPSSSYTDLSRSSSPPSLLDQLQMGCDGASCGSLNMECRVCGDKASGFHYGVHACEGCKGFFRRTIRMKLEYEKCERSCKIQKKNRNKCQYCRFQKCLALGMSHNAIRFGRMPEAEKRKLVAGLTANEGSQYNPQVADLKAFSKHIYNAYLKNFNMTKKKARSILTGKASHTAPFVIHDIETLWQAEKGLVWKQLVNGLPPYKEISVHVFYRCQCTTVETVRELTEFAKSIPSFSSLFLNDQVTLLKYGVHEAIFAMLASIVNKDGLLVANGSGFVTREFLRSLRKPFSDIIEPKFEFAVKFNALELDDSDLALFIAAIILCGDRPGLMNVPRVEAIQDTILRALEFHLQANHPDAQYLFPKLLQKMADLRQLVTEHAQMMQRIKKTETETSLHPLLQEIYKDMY
In short: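 Plated HEK293H PPARd-bla cells rested 5 h at 37 C and 5% CO2. Compound, then agonist L165041 at 300 nM final, was added; 17 h at 37 C followed. Substrate loading, 2 h room temperature, fluorescence measured.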

[19] = biological target: Peroxisome proliferator-activated receptor delta (Homo sapiens) (UniProt Q03181); assay: qHTS assay to identify small molecule agonists of the peroxisome proliferator-activated receptor delta (PPARd) signaling pathway (AID 743212; calls by dose curve;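 also: HEK293H cells with PPARd UAS beta-lactamase reporter GeneBLAzer system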)
In short: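 Beta-lactamase reporter readout: a ratiometric FRET signal from the LiveBLAzer substrate after 2 h at room temperature. Compound exposure at 37 °C in PPARδ-bla HEK293H cells driven by an upstream activator sequence.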

[20] = biological target: Aryl hydrocarbon receptor (Homo sapiens) (UniProt P35869); assay: qHTS assay to identify small molecule that activate the aryl hydrocarbon receptor (AhR) signaling pathway (AID 743085);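 also: HG2L7.5c1 human HepG2 liver cells with stably integrated DRE-driven firefly reporter; series mostly up to about 70 µM; nearly all actives have a fitted effect of over 15% in size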
Sequence of Aryl hydrocarbon receptor (Homo sapiens) (P35869 whole entry, looked up): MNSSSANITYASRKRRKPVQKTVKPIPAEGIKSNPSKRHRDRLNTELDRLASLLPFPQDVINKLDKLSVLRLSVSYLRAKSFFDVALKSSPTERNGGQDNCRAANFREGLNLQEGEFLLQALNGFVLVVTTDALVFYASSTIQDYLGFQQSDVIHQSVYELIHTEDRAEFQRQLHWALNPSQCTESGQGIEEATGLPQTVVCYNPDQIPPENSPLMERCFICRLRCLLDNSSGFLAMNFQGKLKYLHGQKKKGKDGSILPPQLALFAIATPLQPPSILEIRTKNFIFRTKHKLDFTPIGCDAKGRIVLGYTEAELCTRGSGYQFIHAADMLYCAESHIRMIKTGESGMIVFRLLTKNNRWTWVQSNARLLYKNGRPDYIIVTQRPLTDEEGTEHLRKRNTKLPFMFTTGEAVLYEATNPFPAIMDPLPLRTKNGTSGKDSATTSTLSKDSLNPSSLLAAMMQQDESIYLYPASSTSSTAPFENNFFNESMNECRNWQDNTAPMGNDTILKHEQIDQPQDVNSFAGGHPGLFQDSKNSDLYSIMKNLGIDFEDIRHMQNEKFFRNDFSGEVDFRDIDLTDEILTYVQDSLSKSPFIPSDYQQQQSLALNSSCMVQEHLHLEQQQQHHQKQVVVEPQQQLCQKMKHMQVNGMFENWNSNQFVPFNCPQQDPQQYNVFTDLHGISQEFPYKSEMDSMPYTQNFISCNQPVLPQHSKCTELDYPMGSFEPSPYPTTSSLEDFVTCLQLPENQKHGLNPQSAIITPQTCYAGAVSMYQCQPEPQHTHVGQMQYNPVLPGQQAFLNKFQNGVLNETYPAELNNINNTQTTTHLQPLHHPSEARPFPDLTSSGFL
In short: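 HepG2 cells stably carrying a 20-DRE firefly luciferase reporter (HG2L7.5c1) treated with compound for 24 hr at 37C. Luciferase read by ONE-Glo luminescence, with CellTiter-Fluor viability read first.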

Measured: Potency

CC1c2ccccc2CN1NC(=O)c1ccc(Cl)c(S(N)(=O)=O)c1 (stereo unspecified)
inactive: [1] | [2] | [3] | [4] | [5] | [6] | [7] | [8] | [9] | [10] | [11] | [12] | [13] | [14] | [15]

CC(=O)OC(C)=O
inactive: [16] | [1] | [2] | [3] | [5] | [6] | [7] | [9] | [10] | [13] | [14] | [15]

CCC(=O)Oc1ccc2c(c1)CC[C@@H]1[C@@H]2CC[C@@]2(C)[C@H]1C[C@@H](OC(=O)CC)[C@@H]2OC(=O)CC
inactive: [3] | [4] | [5] | [6] | [7] | [9] | [10] | [11] | [17] | [12] | [13] | [14]

C/C(=C1\CCOC(=O)S1)N(C=O)Cc1cnc(C)nc1N
inactive: [5] | [6] | [7] | [8] | [10] | [18] | [11] | [12] | [13] | [14] | [15]

COc1cc2c(cc1OC)CN(C(=O)[C@H](C)N[C@@H](CCc1ccccc1)C(=O)O)[C@H](C(=O)O)C2
inactive: [4] | [5] | [6] | [7] | [8] | [9] | [19] | [10] | [18] | [17] | [13]

CC(C)NC(=O)c1ccc(C=O)cc1
inactive: [4] | [6] | [8] | [9] | [10] | [17] | [13] | [14]

CCN1CCCC1CN (stereo unspecified)
inactive: [3] | [4] | [6] | [7] | [9] | [19] | [10] | [18] | [13] | [14]

O=Cc1ccccc1Cl
inactive: [20] | [1] | [2] | [3] | [4] | [5] | [6] | [7] | [8] | [9] | [10] | [11] | [17] | [13] | [14]

CC(Oc1cc(Cl)ccc1Cl)C(=O)O (stereo unspecified)
inactive: [20] | [1] | [2] | [3] | [4] | [6] | [7] | [9] | [10] | [18] | [17] | [13]

CN(C)CC/C=C1/c2ccccc2COc2ccc(CC(=O)O)cc21
inactive: [5] | [6] | [7] | [8] | [9] | [13]

O=C(CCCl)NCCc1ccccc1
inactive: [4] | [5] | [6] | [8] | [9] | [19] | [10] | [18] | [11] | [17] | [12] | [13] | [14] | [15]

Fc1ccccc1
inactive: [16] | [1] | [6] | [7] | [8] | [9] | [19] | [17] | [13] | [14]
